The source of these data is PubChem BioAssay AID588493 (Sanford-Burnham Center for Chemical Genomics, 2011).

A word on the inhibition: it is the change of the read-out against control, counted positive when it falls.

Each structure is given as a SMILES string. Screen size: about 360,000 compounds; about 2,100 (0.58%) were called active. The list comes from a sample in which actives are over-represented; it also holds similar structures and randomly drawn compounds. Unmarked numbers belong to inactive results.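 How the source made its calls: active means inhibition at 20 µM, scaled to each plate's controls, above about 33% (limit read from the data); inactive means the rest.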

26S proteasome non-ATPase regulatory subunit 14 (Homo sapiens), sequence (O00487 whole entry, looked up): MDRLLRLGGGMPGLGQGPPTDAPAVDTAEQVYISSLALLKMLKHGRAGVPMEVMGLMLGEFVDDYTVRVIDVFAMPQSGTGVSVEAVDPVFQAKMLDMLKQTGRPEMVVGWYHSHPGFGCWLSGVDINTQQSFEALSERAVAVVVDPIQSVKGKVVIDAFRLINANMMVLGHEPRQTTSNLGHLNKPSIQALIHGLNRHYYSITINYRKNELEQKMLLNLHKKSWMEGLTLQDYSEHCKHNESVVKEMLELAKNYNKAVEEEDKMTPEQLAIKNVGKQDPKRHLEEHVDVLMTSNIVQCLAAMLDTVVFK

This experiment has as its target 26S proteasome non-ATPase regulatory subunit 14 (Homo sapiens) (UniProt O00487). The experiment is described as follows: inhibition of 26S proteasome subunit Rpn11 – biochemical, fluorescence polarization, uHTS, primary screen (AID 588493). To be noted: human 26S proteasome, Ub4-pepOG fluorescence polarization; at 20 µM; active compounds read high; 20S core pre-blocked with epoxomicin.
With `COc1ccc(NC(=O)CNC(=O)Cn2ccc3ccccc3c2=O)c(OC)c1`, the inhibition was -3.8%.
Turning to `N#Cc1ccc(-c2ccc3nccn3c2)cc1`, the inhibition is 1.6%.
In the case of `Oc1c(CN2CCCC2)cc(COCc2ccccc2)c2cccnc12` it was 49.9% (active).
In the case of `COc1ccc(Cl)cc1NC(=O)CCS(=O)(=O)c1ccc(Br)cc1` it was 80.4% (active).
Consider `CC(C)Oc1ccc(S(=O)(=O)N2CCOCC2)cc1NC(=O)C1CCCC1`, for which the inhibition is 2.4%.
Turning to `O=C(COC(=O)c1cc(=O)[nH]c2ccccc12)Nc1nc(-c2cccc(Br)c2)cs1`, the inhibition is 1.7%.
Under `CCC(=O)N(C)C(c1ccccc1Cl)c1nnnn1-c1c(C)cccc1C` (stereo not drawn) stands 2.8%; under `CCOc1cc(/C=C2\SC(N3CCCCC3)=NC2=O)ccc1O`, 46.9% (active).
In the case of `CCCCN(C(=O)c1ccc(C)o1)c1c(N)n(CCCC)c(=O)[nH]c1=O` it was -3.8%; in that of `CCCCC(=O)Nc1nc(C)c(-c2csc(Nc3ccc(Cl)cc3)n2)s1`, 13.9%; in that of `CCOc1ccc(CN2CCN(Cc3ccc4cc(F)ccc4n3)CC2CCO)cc1` (stereo not drawn), -0.7%.
Under `CCCCCCCCCCOC(=O)Cn1c(COc2cccc(OC)c2)[n+](C)c2ccccc21` stands 33% (active); under `CCS(=O)(=O)c1ccc(-c2cccc(NC(=O)c3ccc(Br)o3)c2)nn1`, -4.8%.
Take `CCOc1cc(NC(=O)c2ccccc2C(=O)O)c(OCC)cc1NC(=O)c1ccccc1F`: the inhibition is 1.8%.
Under `COc1cc(=O)[nH]c(=O)n1C(=O)Cc1ccccc1` stands 2.2%; under `O=C(O)C1C2C=CC(O2)C1C(=O)NCCc1cccc(Cl)c1` (stereo not drawn), 1%; under `CC(C)Oc1ccc(/C=C(\NC(=O)/C=C/c2ccco2)C(=O)NCCc2nc3ccccc3[nH]2)cc1`, 53.9% (active).
With `Cc1ccc(-c2nnc(-c3ccc(NC(=O)c4cccs4)cc3)o2)cc1`, the inhibition was 149% (active).
In the case of `CC(=O)N1c2ccccc2N(Cc2ccc([N+](=O)[O-])cc2)C(=O)C1(C)C` it was -1.8%; in that of `CCN1CCCC1CNC(=O)c1cc2cc(OC)c(OC)cc2[nH]1` (stereo not drawn), -10.4%.
In the case of `Cc1cccc(OCc2nnc(SCn3nnc4ccccc4c3=O)o2)c1` it was 6.8%.
As to `O=C1CSC(=S)N1/N=C/c1ccc(O)c([N+](=O)[O-])c1`, the inhibition was 48.1% (active).
Under `COc1ccc(Cl)cc1N(CC(=O)N/N=C/c1ccc(OCC(N)=O)cc1)S(C)(=O)=O` stands -5.6%; under `Cc1ccc(NC(=O)NNC(=O)c2sccc2-n2cccc2)cc1`, -1.9%.
In the case of `COc1ccc(CCNC(=O)COc2cc(C)cc3oc(=O)c(C)c(C)c23)cc1OC` it was 0%; in that of `CC1C(=O)N(Cc2cn(Cc3ccco3)nn2)CCS(=O)(=O)N1Cc1ccc(-c2cccc(CO)c2)cc1` (stereo not drawn), 4.5%; in that of `COc1cccc(CN2C(=O)CCC2(C)C(=O)NC2CCCCCC2)c1` (stereo not drawn), 3.5%.
In the case of `O=C(N/N=C/c1cccc(Br)c1)c1ccc(N2CCCC2=O)cc1` it was 49.1% (active); in that of `COc1ccc(CCNC(=O)CCNS(=O)(=O)c2cc(Br)cnc2N)cc1OC`, 0.1%.
For `CONc1nc2nonc2nc1NOC`, the inhibition was 2.2%.
With `CCCCN(C=O)c1c(CC)nc2c(OCCC3CCCCC3)cccn12`, the inhibition is 3.8%.
Under `N#Cc1c(-c2cccs2)nc(SCC(=O)c2ccc(Br)cc2)[nH]c1=O` stands 68.3% (active); under `CCCc1nc(-c2cc3cc(C)ccc3[nH]c2=O)no1`, -0.2%; under `CCOC(=O)c1ccc2c(c1)nc(SCC(=O)NC(C)C)n2CC`, -1.6%.
Take `O=C(Cc1ccccc1)NNC(=O)C1CCN(c2ncccn2)CC1`: the inhibition was -1.3%.
In the case of `O=C(Nc1ccc(OCCO)cc1)c1csc([C@H]2C[C@H](O)[C@@H](CO)O2)n1` it was 0.7%.
Under `Cc1ccc(S(=O)(=O)N2C[C@H]3C(=O)C[C@@H](c4cccc5ccccc45)N(S(=O)(=O)c4ccc(C)cc4)[C@H]3C[C@H]2c2ccc(Cl)cc2)cc1` stands -1.4%; under `CC1CCN(c2ccc3c(c2)S(=O)(=O)c2cc(C(=O)O)ccc2C3=O)CC1`, 57.1% (active).
Under `Nc1nnc(SCCN2C(=O)c3ccccc3S2(=O)=O)s1` stands -2.1%; under `CCOC(=O)NN1C(=O)c2ccccc2NC1c1ccccc1O` (stereo not drawn), -5.9%; under `O=C(CSc1nnc(-c2cccnc2)n1CCc1ccccc1)NCc1ccccc1`, -6.8%.
For `COC(=O)C1=C(C)NC(=O)/C1=C/c1ccc(CNS(=O)(=O)c2ccc(C)cc2)o1`, the inhibition is -0.8%.
Under `CCc1ccc(-c2cc(C(=O)NCc3ccco3)c3ccccc3n2)s1` stands 40.1% (active).
Under `Cc1csc(=O)n1CCC(=O)OCC(=O)Nc1ccc(N2CCOCC2)cc1` stands -1.7%.
Under `O=C(CN1C(=O)CC(c2ccccc2)S(=O)(=O)c2ccccc21)NC1CCCC1` (stereo not drawn) stands -1.6%.
As to `Cc1ccc(/C=N/NC(=O)CSc2nc3ccccc3o2)cc1`, the inhibition was 1%.
For the molecule `Cc1c(CCC(=O)N[C@@H](CC(C)C)C(=O)O)c(=O)oc2c(C)c3oc4c(c3cc12)CCCC4`, the inhibition is -8.5%.
In the case of `Cc1cc(N)n2nc(-c3ccc(C(C)(C)C)cc3)cc2n1` it was 8.7%.
In the case of `O=C(CSc1cccc2cccnc12)N/N=C/c1cccnc1` it was 71.4% (active); in that of `CCCn1nc(C(=O)NNC(=O)CSCC(=O)Nc2cc(C)on2)c2ccccc2c1=O`, 2.6%.
In the case of `O=C(c1cccnc1)N(c1cc2sc(=O)oc2c2ccccc12)S(=O)(=O)c1ccccc1` it was 2.8%; in that of `CSc1ncnc2c1ncn2CCCNCC(C)c1ccccc1` (stereo not drawn), -1.5%.
With `Cc1ccsc1/C=C1\SC(N2CCOCC2)=NC1=O`, the inhibition was -7.5%.
Under `CC(C)(C)NC(=O)COc1ccc(CNc2ccc3[nH]c(=O)[nH]c3c2)cc1` stands -10.4%.
In the case of `CC(=O)O[C@H]1c2ccccc2-c2ccccc2[C@@H]1OC(C)=O` it was -2.7%; in that of `O=C(NCc1ccccc1Cl)C1CCN(S(=O)(=O)c2cccc3nonc23)CC1`, 4.7%; in that of `CCn1c(Cc2ccc(OC)cc2)nnc1SCC(=O)Nc1ccc(N2CCOCC2)cc1`, 5%.
Under `COc1cccc(CNC(=O)c2nnn(CC(=O)Nc3cc(C)ccc3C)c2N)c1` stands -0.5%.
